Molecules are shown by their SMILES. Values joined by “and” are separate entries in the source; they are usually repeats but may differ in a detail not shown here. Equal entries are not always repeated. Results filed as inconclusive are left out. Some compounds were tested as several samples or in several runs, with calls that do not always agree. Active and inactive are the calls of the source. Calls follow the shape of the dose curve; as a rule, active = well fitted curve in the direction sought with a large enough effect; inconclusive = small, poorly fitted or top-dose-only effect, or another doubt; inactive = no such curve, though single readings can be large; an effect the other way counts as inactive or inconclusive. *1 amine or outer side, *2 acyl side, *3 side chain or, on linkers, in order; H or OH if unused. Where a SMILES comes first, the peptide text is derived from it. Bridges are numbered along the chain shown (N, C = ends). [ ]: non-standard residue; d: D form. The star is where a group is joined. ξ: configuration not given here. ξhTyr(3S-OH,4S-OH,3'-OSO3H) = NC(C(=O)O)[C@H](O)[C@@H](O)c1ccc(O)c(OS(=O)(=O)O)c1; Orn(4R-OH,5R-OH) = O=C([C@H](C[C@@H](O)[C@@H](O)N[*:3])N[*:1])[*:2]; X2 = CCCCCOc1ccc(-c2cc(-c3ccc(C(=O)*)cc3)no2)cc1; X3 = C[C@H]1CN([*:1])C(C(=O)[*:2])[C@H]1O; ξGln(3R-OH) = NC(=O)C[C@@H](O)C(N)C(=O)O; ξPro(4R-OH) = O=C(O)C1C[C@@H](O)CN1; ξThr(3R) = C[C@@H](O)C(N)C(=O)O

In test [1] the target is Glutathione peroxidase 1 (Homo sapiens) (UniProt P07203). As to the kind of experiment: Primary qHTS Assay for Inhibitors of Recombinant Selenoprotein Glutathione Peroxidase 1 (GPX1) (AID 1845191). Also: nearly all actives have a fitted effect of over 65% in size. As to activity, negative = inhibition: % is scaled to controls: 0 for no effect and ±100 for the full control effect. Put shortly:
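GPX1 10 nM, GR 100 nM, GSH 1 mM, NADPH 0.5 mM, CHP 0.5 mM (final). 30-min cpd preincubation, RT. Ex340/Em450 read t=0, t=15 min.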
Background: Quantitative high-throughput screening tests each substance at several concentrations.

The target in test [2] is Phospholipid hydroperoxide glutathione peroxidase GPX4 (Homo sapiens) (UniProt P36969). As to the kind of experiment: Primary qHTS Assay for Inhibitors of Recombinant Selenoprotein Glutathione Peroxidase 4 (GPX4) (AID 1845192). Also: nearly all actives have a fitted effect of over 65% in size. Also: potency is read from the fitted curve at half-maximal effect. As to activity change, negative = inhibition: series mostly up to about 50 µM; % is scaled to controls: 0 for no effect and ±100 for the full control effect. Put shortly: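 qHTS, GR-coupled: GPX4 200 nM + cpd 30 min RT → GSH 1 mM, NADPH 0.5 mM, GR 100 nM → CHP 0.5 mM start; fluor 340/450 at t0 and t15 min; no-enzyme wells as control.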
Phospholipid hydroperoxide glutathione peroxidase GPX4 (Homo sapiens), sequence (P36969 whole entry, looked up): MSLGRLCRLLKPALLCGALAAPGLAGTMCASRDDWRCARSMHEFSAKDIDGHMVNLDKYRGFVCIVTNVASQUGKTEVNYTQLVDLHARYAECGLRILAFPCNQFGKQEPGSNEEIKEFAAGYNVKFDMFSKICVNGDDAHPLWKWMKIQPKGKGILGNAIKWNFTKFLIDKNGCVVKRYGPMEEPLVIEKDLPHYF

In test [3] the target is Luciferin 4-monooxygenase (Photinus pyralis) (UniProt P08659). In words: Primary firefly luciferase (FLuc) qHTS assay for identification of artifact compounds. (AID 1845220). Also: nearly all actives have a fitted effect of over 60% in size. Also: potency is read from the fitted curve at half-maximal effect.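 As to activity change, negative = inhibition: series mostly up to about 54 µM; plate controls were DMSO vehicle for no effect and no enzyme for full effect.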 Put shortly: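 In this counter-screen for luciferase artifacts, test compounds met substrate (10 uM each luciferin and ATP) before 10 nM enzyme started the reaction. Light output was measured 5 min later.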

The subject of test [4] is Nanoluciferase (engineered Oplophorus gracilirostris luciferase). In words: Primary Nanoluciferase (NLuc) qHTS assay for identification of artifact compounds. (AID 1845222).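 Also: NLuc secreted into diluted conditioned medium of S16 cells; series mostly up to about 54 µM.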 Summed up: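 Using secreted nanoluciferase in S16 culture medium (0.22 um filtered, 1:55 dilution), compounds were preincubated 15 min at RT. Signal was generated with Nano-Glo reagent (1:100) over 5 min.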

Test [5] is described as follows: Primary redox qHTS assay for identification of artifact compounds. (AID 1845223).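 Also: 0% = DMSO and 100% = reference compound.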 Put shortly: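 Redox-cycling detection via DTT (250 uM final) oxidation coupled to Amplex Red (25 uM)/HRP (250 mU/mL) in HBSS. 15 min preincubation plus 30 min after DTT, room temperature. Ex/Em 525/598 nm; 4-parameter Hill fit against DMSO and 10 uM DA3003.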

Glutathione peroxidase 1 (Homo sapiens), sequence (P07203 whole entry, looked up): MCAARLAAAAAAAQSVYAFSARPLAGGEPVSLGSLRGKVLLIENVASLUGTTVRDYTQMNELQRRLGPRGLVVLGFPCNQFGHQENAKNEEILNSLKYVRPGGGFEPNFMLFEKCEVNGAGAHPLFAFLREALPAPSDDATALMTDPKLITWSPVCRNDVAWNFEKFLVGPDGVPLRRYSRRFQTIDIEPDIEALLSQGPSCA

Consider `CC1(C(=O)O)CC[C@]2(C(=O)OC3OC(CO)C(O)C(O)C3O)CC[C@]3(C)C(=CCC4[C@@]5(C)CC[C@H](OC6OCC(O)C(O)C6OC6OC(CO)C(O)C(O)C6O)C(C)(C)C5CC[C@]43C)C2C1` (stereo partly drawn), for which the Potency result in test [1] and in test [2] was “inactive” each time. For the same compound, the activity change, negative = inhibition in test [3] is 0.425% [at 11.6 µM] (inactive). Further, the activity, negative = inhibition in test [4] was 1.15% [at 11.6 µM] (inactive).

Regarding `CCCCCOc1ccc(-c2cc(-c3ccc(C(=O)N[C@H]4C[C@@H](O)[C@@H](O)NC(=O)C5[C@@H](O)[C@@H](C)CN5C(=O)C([C@H](O)CC(N)=O)NC(=O)C([C@H](O)[C@@H](O)c5ccc(O)c(OS(=O)(=O)O)c5)NC(=O)C5C[C@@H](O)CN5C(=O)C([C@@H](C)O)NC4=O)cc3)no2)cc1` (stereo partly drawn) (X2-[Orn(4R-OH,5R-OH)][ξThr(3R)][ξPro(4R-OH)][ξhTyr(3S-OH,4S-OH,3'-OSO3H)][ξGln(3R-OH)][X3]; lactam 1-C), the Potency result in test [1], in test [3] and in test [4] was “inactive” in each case. In addition, the Potency result in test [2] is “inactive and 2 µM (active)”.

Turning to `CCC/C=C/C=C/C1CC(O)C(O)C(=O)C1CO` (stereo not drawn), the Potency entry in test [1], in test [2], in test [3] and in test [4] was “inactive” each time.

For `CC(C)CC(c1c(O)c(C=O)c(O)c(C=O)c1O)C1CCC(C)(O)C2CC(C(C)(C)O)CCC12C` (stereo not drawn), the Potency entry in test [1], in test [2], in test [3] and in test [4] was “inactive” each time.

`C=C1CCC2C(C)(C)CC(=O)CC2(C)C1CCC(C)CCO` (stereo not drawn): the Potency entry in test [1], in test [2], in test [3] and in test [4] was “inactive” each time.

Regarding `COC1OC(=O)C2=C1C1(C)CCCC(C)(C)C1CC2O` (stereo not drawn), the Potency result in test [1], in test [2], in test [3], in test [4] and in test [5] was “inactive” throughout.

Turning to `C=C1CC2C(C)(CCC(=O)O)C(C(C)(C)O)CCC2(C)C2(C(=O)OC)C(=O)C(C)(O)C(=O)C12C` (stereo not drawn), the Potency entry in test [1], in test [2], in test [3] and in test [4] was “inactive” each time.

As to `CC(=O)c1ccc(O[C@@H]2O[C@H](CO[C@@H]3OC[C@@H](O)[C@H](O)[C@H]3O)[C@@H](O)[C@H](O)[C@H]2O)cc1`, the Potency entry in test [1], in test [2], in test [3], in test [4] and in test [5] was “inactive” in each case.

In the case of `OC[C@@]1(O)CO[C@@H](OC[C@H]2O[C@@H](Oc3ccccc3)[C@H](O)[C@@H](O)[C@@H]2O)[C@@H]1O`, the Potency result in test [1], in test [2], in test [3], in test [4] and in test [5] was “inactive” in each case.

Take `CCC1=C(C)C(=O)C(C)CC12C(=O)CCC2C(=O)O` (stereo not drawn): the Potency entry in test [1], in test [2], in test [3], in test [4] and in test [5] was “inactive” in each case.

For the compound `COC(=O)C1=COC(O[C@@H]2O[C@H](CO)[C@@H](O)[C@H](O)[C@H]2O)C2C(C)C(=O)CC12` (stereo partly drawn), the Potency result in test [1], in test [2], in test [3] and in test [4] was “inactive” each time.

Regarding `c1ccc2c(Nc3nnc(-c4ccncc4)s3)cccc2c1`, the Potency result in test [1], in test [2], in test [4] and in test [5] was “inactive” in each case. The Potency in test [3] was 7.57 µM (active).

For the compound `C[C@@H]1C[C@@H](O)[C@@]2(CO)C(CO)=CCC[C@@H]2[C@@]12C[C@@H](c1ccoc1)OC2=O`, the Potency entry in test [1], in test [2], in test [3], in test [4] and in test [5] was “inactive” throughout.

`C/C=C(\C)C1C(C)=CC2CCC(OS(=O)(=O)O)C(C)C2C1/C=C/C=C/C(=O)O` (stereo not drawn): the Potency result in test [1], in test [2], in test [3] and in test [4] was “inactive” throughout.

For the compound `CC1C(=O)OCC2=CC[N+]3([O-])CCC(OC(=O)C(C)(O)C1(C)O)C23` (stereo not drawn), the Potency entry in test [1], in test [2], in test [3] and in test [4] was “inactive” throughout.

On to `COc1cc([C@@H](O[C@@H]2O[C@H](CO)[C@@H](O)[C@H](O)[C@H]2O)[C@@H]2CO[C@H](c3ccc(O)c(OC)c3)[C@H]2CO)ccc1O`, for which the Potency result in test [1], in test [2], in test [3], in test [4] and in test [5] was “inactive” throughout.

As for `CC[C@@H]1[C@H]2CCCCN3C(=O)C[C@H]([C@@H]4[C@H]1OC(=O)[C@H]4C)[C@@H]23`, the Potency result in test [1], in test [2], in test [3] and in test [4] was “inactive” each time.

For the compound `CC(=O)/C=C/C1(O)C(C)(C)CC(O)CC1(C)O` (stereo not drawn), the Potency result in test [1], in test [2], in test [3], in test [4] and in test [5] was “inactive” throughout.

Regarding `C/C(=C\C1CCC(C)C2CCC3(C)OC123)C(=O)O` (stereo not drawn), the Potency result in test [1], in test [2], in test [3] and in test [4] was “inactive” in each case.

With `CC(=O)OC1CC(C(C)(C)O)OC2CCC3(C)OC4=C(C(=O)C=C5C(C)C(OC(C)=O)C6(C)C(C)OC546)C(O)C3C12C` (stereo not drawn), the Potency entry in test [1], in test [2], in test [3] and in test [4] was “inactive” in each case.

For the origin of these results see PubChem BioAssay (NCATS).
